Source: PubChem BioAssay AID1645855 (Buhrlage Lab, Dana-Farber Cancer Institute and Novartis …, 2021)
In all, about 47,000 compounds went through this assay and about 3,100 (6.6%) were called active. Rule as the data show it: active = inhibition above about 30%; inactive = the rest. For the sample, actives were picked, then their nearest neighbours and some compounds at random.

What follows are compounds tested against Ubiquitin carboxyl-terminal hydrolase 17-like protein 5 (Homo sapiens) (UniProt A8MUK1) (assay: blocks human USP17 ubiquitin-rhodamine cleavage (AID 1645855)). Details: purified USP17, Ub-rhodamine cleavage fluorescence, 3 h; at 50 µM; active compounds read high.
Sequence of Ubiquitin carboxyl-terminal hydrolase 17-like protein 5 (Homo sapiens) (A8MUK1 whole entry, looked up): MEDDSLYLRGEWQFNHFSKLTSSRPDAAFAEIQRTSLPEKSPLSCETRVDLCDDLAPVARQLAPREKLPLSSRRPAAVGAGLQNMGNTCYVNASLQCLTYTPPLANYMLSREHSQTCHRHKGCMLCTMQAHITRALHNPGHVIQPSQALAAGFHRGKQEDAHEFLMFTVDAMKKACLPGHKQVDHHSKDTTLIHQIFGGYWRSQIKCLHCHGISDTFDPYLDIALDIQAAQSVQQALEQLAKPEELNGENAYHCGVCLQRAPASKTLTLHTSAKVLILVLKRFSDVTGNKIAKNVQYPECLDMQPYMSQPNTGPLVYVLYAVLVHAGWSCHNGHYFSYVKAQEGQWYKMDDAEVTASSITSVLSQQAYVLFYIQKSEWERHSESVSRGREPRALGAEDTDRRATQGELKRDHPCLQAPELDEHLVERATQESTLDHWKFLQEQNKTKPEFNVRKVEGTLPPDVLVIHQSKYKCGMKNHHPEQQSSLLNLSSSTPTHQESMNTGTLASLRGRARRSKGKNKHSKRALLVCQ

Structure (SMILES) | inhibition
CCc1nc2ccc(C(=O)Nc3nc(-c4ccc5c(c4)CCN5C(=O)c4ccc(C)cc4)c(C)s3)cc2nc1CC | -24.7% (inactive)
O=C(Nc1ccc2sc(NC(=O)C3CCCCC3)nc2c1)NC1CCCC1 | 20.6% (inactive)
Cc1ccc(C(=O)N2CCc3cc(-c4csc(NC(=O)CNc5ccccc5)n4)ccc32)cc1 | 32.4% (active)
CCn1cc(S(=O)(=O)CC(=O)Nc2ccccc2C(F)(F)F)c2ccccc21 | -1.62% (inactive)
Cc1ccccc1N1C(=O)COc2ccc3ccccc3c2C1C(=O)NC1CCCC1 (stereo not drawn) | -5.8% (inactive)
O=C(NCCc1ccccc1)c1ccc2c(=O)n(Cc3ccco3)c(=O)n(Cc3cccc([N+](=O)[O-])c3)c2c1 | 53.8% (active)
O=C(NCc1ccccc1)c1c(O)c2cnn(Cc3ccccc3)c2[nH]c1=O | 33.7% (active)
Cc1cccc(CNC(=O)C2CCN(c3cnc4nccnc4c3)CC2)c1 | -128% (inactive)
CC(C)(C)c1cc2n(n1)CCN(Cc1ccccc1C(F)(F)F)C2 | -4.87% (inactive)
COc1ccc(OC)c(CNC(=O)c2nnc(C(=O)Nc3ccc(F)cc3)s2)c1 | 14.8% (inactive)
Cc1cccc(-n2cc(-c3ccccc3)c3c(N(C)C)ncnc32)c1 | 2.77% (inactive)
Cc1nc2ccccc2c(=O)n1CC(=O)N1CCCc2ccccc21 | 4.34% (inactive)
COc1ccc(C(=O)Nc2cc(=O)[nH]c3nc(Cc4ccccc4)nn23)cc1 | -0.0855% (inactive)
c1ccc(-c2nc3c4ccccc4nc(NC4CCCC4)n3n2)cc1 | -4.03% (inactive)
CC(=O)Nc1ccc2c(c1)nc(CCN1CCCC1)n2C | -8.68% (inactive)
O=C(NC1CC1)c1cccc(OCC2CCCN(C(=O)c3cc(F)ccc3F)C2)c1 (stereo not drawn) | -3.72% (inactive)
O=C(Cn1cccc(S(=O)(=O)N2CCCC2)c1=O)Nc1ccccc1 | -38% (inactive)
CCOCCCNc1ncnc2c1sc1nc(N3CCOCC3)c3c(c12)CC(C)(C)OC3 | -1.37% (inactive)
Cc1ccccc1CS(=O)(=O)Cc1ccc(C(=O)Nc2noc3ccccc23)o1 | 48.3% (active)
CC(C)c1noc(-c2ccc(OCC(=O)Nc3ccccc3Br)cc2)n1 | -2.89% (inactive)
CCN1CCN(c2nc3c(c(=O)[nH]c(=O)n3C)n2CC(O)c2ccccc2)CC1 (stereo not drawn) | -4.6% (inactive)
COCCN1C[C@H]2COc3cc(OC)ccc3[C@H]2N(C(=O)c2ccc(F)cc2)CCC1=O | 0.764% (inactive)

Structure (SMILES) | inhibition
O=C(Nc1nc2ccc(S(=O)(=O)N3CCOCC3)cc2s1)c1cc2ccccc2oc1=O | 34.2% (active)
Cn1c(=O)c2c(SCC(=O)N3CCC(Cc4ccccc4)CC3)nc(-c3cccs3)nc2n(C)c1=O | 2.08% (inactive)
Cc1ccc(-c2nnc(NC(=O)C(c3ccccc3)c3ccccc3)o2)c(C)c1 | 2.51% (inactive)
COc1ccc(F)cc1-c1ccccc1CC1CNCCNC1=O (stereo not drawn) | -14.6% (inactive)
CC(=O)N1CCCCCC1C1CCN(c2ncccc2C#N)CC1 (stereo not drawn) | -19% (inactive)
O=C1NC2(CCN(C(=O)Cc3ccccc3)CC2)Nc2cc(Cl)ccc21 | -2.47% (inactive)
Cc1nc(CCN2CCN(Cc3ccccc3)CCC2=O)no1 | 9.08% (inactive)
Cc1ccc(-c2nnc(CCC(=O)O)o2)cc1 | -26.7% (inactive)
CC(=O)N1c2ccc(S(=O)(=O)NCC3CCC(C(=O)Nc4cccnc4)CC3)cc2CC1C (stereo not drawn) | 0.344% (inactive)
O=C(c1ccc(Br)o1)N(Cc1cccc(F)c1)c1ccccn1 | 12.8% (inactive)
Cc1cc2oc(C(=O)Nc3ccc4c(c3)NC(=O)CO4)c(C)c2cc1Cl | 11.8% (inactive)
CN1CCN(S(=O)(=O)c2cccc(C(=O)Nc3cccc(S(N)(=O)=O)c3)c2)CC1 | -6.3% (inactive)
Cc1ccc(-c2cc(=O)[nH]c(NCc3ccccc3)n2)cc1 | -6.42% (inactive)
COC(=O)c1ccc(C(=O)NCC2(O)CCc3ccccc32)cc1 (stereo not drawn) | -0.0822% (inactive)
COc1ccc(NS(=O)(=O)c2cc(NC(=O)/C=C/c3cccc(OC)c3)ccc2OC)cc1 | -3.35% (inactive)
COc1cccc(C(=O)N2CCN(c3nc(-c4ccc(Cl)cc4)no3)CC2)c1OC | 8.11% (inactive)
CC1=C(c2ccc(Cl)cc2)S(=O)(=O)NC1=NCC(=O)NC1CCCC1 | 20.9% (inactive)
NC(=O)c1ccccc1OCC(=O)Nc1cc(Cl)ccc1Oc1ccccc1 | -1.08% (inactive)
COc1ccc(-c2cnc(SCCNC(=O)c3cccc(F)c3)[nH]2)cc1 | -3.6% (inactive)
CN(C(=O)c1ccc(S(=O)(=O)N2CCOCC2)cc1)c1nnc(C23CC4CC(CC(C4)C2)C3)s1 | 5.76% (inactive)
CC(C)NC(=O)CN1C(=O)CC(C)Sc2ccc(S(=O)(=O)N3CCCCC3)cc21 (stereo not drawn) | 43.8% (active)
Clc1ccccc1SCc1nc2ccccc2[nH]1 | 6.98% (inactive)

Structure (SMILES) | inhibition
Cc1ccc(Cc2nc(CC(=O)Nc3ccc(F)cc3F)n[nH]2)cc1 | 12.8% (inactive)
Cc1nn(-c2ccc(F)cc2)c(C)c1S(=O)(=O)NCc1ccc2c(c1)OCO2 | -23% (inactive)
CS(=O)(=O)c1cnc(N2CCCCC2)nc1C1CCN(C(=O)CCc2ccco2)CC1 | 5.15% (inactive)
O=C(COc1ccc2ccccc2c1)NCc1nnnn1-c1ccc(Cl)cc1 | 49.4% (active)
CC(C)=CCC(O)C1=CC(=O)c2c(O)ccc(O)c2C1=O (stereo not drawn) | 95.2% (active)
CCc1nc(SCC(=O)Nc2cccc3ccccc23)c2oc3ccccc3c2n1 | 30.1% (active)
N#Cc1ccc(NC(=O)COC(=O)c2ccc3ccccc3n2)cc1 | -197% (inactive)
CC(=O)Nc1nsc(N2CCC(C(=O)NCc3cccc(C)c3)CC2)n1 | -1.72% (inactive)
CCCCN(c1ccccc1)S(=O)(=O)c1cccc(C(=O)OCC(=O)NCc2ccc3c(c2)OCO3)c1 | 38% (active)
CS(=O)(=O)Nc1cccc(C#CCN)c1 | -24.2% (inactive)
OCc1cc2c([nH]c3ccccc32)c([C@@H](O)CO)n1 | -4.94% (inactive)
COc1cccc(O[C@@H]2C[C@@H](NC(=O)c3ccnn3C)[C@H](N3CCCC3)[C@H]2O)c1 | -13.7% (inactive)
CCOC(=O)C1(Cc2cc(-c3ccccc3F)no2)CCN(CC)CC1 | -12.6% (inactive)
O=C(CN1C(=O)c2cccnc2Sc2ccccc21)Nc1ccc(F)cc1F | -19.9% (inactive)
COc1ccc(NC(=O)Cc2noc(-c3cccc(OC)c3)n2)cc1 | 35.7% (active)
COc1ccc(Cn2cc(-c3nc(C4CC4)no3)ccc2=O)cc1F | -5.47% (inactive)
Cn1nccc1-c1cccc(-c2noc(-c3ccoc3)n2)c1 | -3.53% (inactive)
O=C(Cc1nnc2c(-c3nc(C4CC4)no3)cccn12)Nc1ccccc1 | 69.9% (active)
CC1CCc2c(sc(NC(=O)c3cc(-c4ccccc4)nc4ccccc34)c2C(N)=O)C1 (stereo not drawn) | 4.55% (inactive)
COc1ccc2nc3c(cc2c1)CN(Cc1ccccc1)C(=O)O3 | 18.5% (inactive)
CN1C[C@@H](NC(=O)c2ccc(F)cc2)C[C@H]1c1nc(-c2cccnc2)no1 | -2.42% (inactive)
Cc1cc2nc(Cc3ccccc3)cc(=O)n2[nH]1 | -11.5% (inactive)

Structure (SMILES) | inhibition
Cc1ccc(NS(=O)(=O)c2cc3n(c2)CCCNC3=O)c(F)c1 | -11.3% (inactive)
CC(Oc1ccc2c3c(c(=O)oc2c1)CCC3)C(=O)NCC(=O)N1CC[C@@]2(O)CCCC[C@H]2C1 (stereo partly drawn) | 10.3% (inactive)
CCN(CC)c1ccc2ccc(C(=O)NCCc3ccccn3)cn12 | -61.8% (inactive)
O=C(NCc1ccco1)c1ccc2c(=O)nc3c(-c4ccc(F)cc4)n[nH]n3c2c1 | 11.8% (inactive)
Cc1ccc(-c2cc(C(F)F)n3ncc(C(=O)NCC(C)C)c3n2)cc1 | 36.6% (active)
COc1ccc(NC(=O)C2=C(C)Nc3ncnn3C2c2cccc(OCc3ccc(F)cc3)c2)c(OC)c1 (stereo not drawn) | 51.9% (active)
COc1ccc(-c2cc(=O)oc3c(C)c(OCc4ccccc4F)ccc23)cc1 | 49.1% (active)
COc1ccccc1CN1C(=O)c2cc3occc3n2CC1(C)C(=O)NC1CCCCC1 (stereo not drawn) | 6.42% (inactive)
CN1CCc2c(sc3nc(SCCc4ccccc4)n(-c4ccccc4)c(=O)c23)C1 | 41.9% (active)
CC(=O)N1CC(C)Oc2cc(S(=O)(=O)Nc3ccc(C)cc3C)ccc21 (stereo not drawn) | 6.48% (inactive)
COC(=O)c1sc(-c2ccccc2)cc1NC(=O)c1ccc(C)cc1 | 8.72% (inactive)
O=S(=O)(Nc1ccc(Cc2ccncc2)cc1)c1ccc2c(c1)OCCO2 | 3.72% (inactive)
CC(C)Cc1nc2sc3c(N(CCO)Cc4ccccc4)ncnc3c2c2c1COC(C)(C)C2 | 29.6% (inactive)
Cc1ccc(N2CC(c3nnc(NC(=O)CCCc4ccccc4)s3)CC2=O)cc1 (stereo not drawn) | -6.98% (inactive)
Cc1cc2nc(N3CCOCC3)n(CC(=O)Nc3ccccc3F)c(=O)c2n1C | 36% (active)
CN(CC(=O)Nc1cccc(C(F)(F)F)c1)Cc1nc2ccccc2c(=O)[nH]1 | -13.9% (inactive)
N#Cc1cccc(NC(=O)COC(=O)c2cc3ccccc3oc2=O)c1 | 3.87% (inactive)
CN(C)C(=O)c1cccnc1-c1nc2ccccc2s1 | 9.06% (inactive)
COc1ccc(CCNC(=O)c2ccc3ccccc3c2)cc1OC | -2.29% (inactive)
Cc1nnc(OCC(=O)Nc2ccc(OC(F)(F)F)cc2)c2ccccc12 | 77.7% (active)
CCC(=O)NC(=NCCc1c[nH]c2ccc(Cl)cc12)Nc1nc(C)cc(C)n1 | 43.9% (active)
COc1ccccc1C(=O)Nc1cccn2nc(C3CCC3)nc12 | 2.42% (inactive)
